Inconclusive results are not listed. A call without a number means that no potency is given here. The source made the active and inactive calls. Unless noted, calls follow the shape of the dose curve; as a rule, active = well fitted curve in the direction sought with a large enough effect; inconclusive = small, poorly fitted or top-dose-only effect, or another doubt; inactive = no such curve, though single readings can be large; an effect the other way counts as inactive or inconclusive. Where a SMILES comes first, the peptide text is derived from it.
How the values were obtained:
[1] = Primary qHTS for inhibitors of La Crosse Virus (LACV) - induced cell death in SH-SY5Y cells (AID 1508616);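 also: top concentration of the series differs between compounds; higher means more rescue of cells from virus-induced death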
In short: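 Cytopathicity rescue screen: compounds pinned onto SH-SY5Y cells, which are then infected with LACV (MOI 0.01) and held 6 days at 37C. Percent activity is scaled between infected DMSO control and uninfected DMSO control.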

[2] = target: Calcium and integrin-binding protein 1 (Homo sapiens) (UniProt Q99828); assay: Primary qHTS for Identification of Calcium Integrin Binding Protein 1 (CIB1) Competitor (AID 1508620);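 also: GST tagged CIB1 binding a fluorescein labelled alphaIIb integrin peptide tracer; top concentration of the series differs between compounds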
Calcium and integrin-binding protein 1 (Homo sapiens), sequence (Q99828 whole entry, looked up): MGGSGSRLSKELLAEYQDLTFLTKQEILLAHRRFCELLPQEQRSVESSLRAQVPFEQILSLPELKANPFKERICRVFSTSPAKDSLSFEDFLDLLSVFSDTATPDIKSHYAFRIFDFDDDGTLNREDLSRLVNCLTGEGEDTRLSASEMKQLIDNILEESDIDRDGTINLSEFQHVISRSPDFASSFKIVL
In short: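 Fluorescence polarization competition: GST-tagged CIB1 (1 uM final) preincubated with compound 15 min at room temperature, then FITC-labelled alphaIIb peptide (100 nM final) added. After 15 min at room temperature, polarization read at Ex 480/Em 540.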

[3] = Primary qHTS for small molecule stabilizers of the endoplasmic reticulum resident proteome: Secreted ER Calcium Modulated Protein (SERCaMP) assay (AID 1508630)
In short: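 The SH-SY5Y reporter protocol was run at 3 concentrations up to 38.3 uM (primary) or 11 concentrations (follow-up): 16 h compound, 100 nM thapsigargin for 4 h, then extracellular luciferase luminescence.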

[4] = A High-Content qHTS Against Drug Library for the Identification of Small Molecules that Inhibit DYT1 Early Onset Primary Dystonia-Associated Cell Pathology (AID 1645839; calls by dose curve; also: series mostly up to about 46 µM)
In short: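 Cells were seeded and left for 24 h, then dosed with compound alongside tetracycline induction of mutant EGFP-TorsinA. They were incubated for 48 h, fixed in 4% paraformaldehyde, permeabilized and imaged for mislocalization (%pathology) and cell count.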

[5] = target: Cytochrome P450 2D6 (Homo sapiens) (UniProt P10635); assay: Cytochrome P450 family 2 subfamily D member 6 (CYP2D6) small molecule antagonists: luciferase biochemical (cell-free) qHTS assay (AID 1645840; active = well fitted curve in the direction sought with a large enough effect in the repeat runs; an effect the other way counts as inactive or inconclusive; also: nearly all actives have a fitted effect of over 55% in size; also: potency is read from the fitted curve at half-maximal effect)
Cytochrome P450 2D6 (Homo sapiens), sequence (P10635 whole entry, looked up): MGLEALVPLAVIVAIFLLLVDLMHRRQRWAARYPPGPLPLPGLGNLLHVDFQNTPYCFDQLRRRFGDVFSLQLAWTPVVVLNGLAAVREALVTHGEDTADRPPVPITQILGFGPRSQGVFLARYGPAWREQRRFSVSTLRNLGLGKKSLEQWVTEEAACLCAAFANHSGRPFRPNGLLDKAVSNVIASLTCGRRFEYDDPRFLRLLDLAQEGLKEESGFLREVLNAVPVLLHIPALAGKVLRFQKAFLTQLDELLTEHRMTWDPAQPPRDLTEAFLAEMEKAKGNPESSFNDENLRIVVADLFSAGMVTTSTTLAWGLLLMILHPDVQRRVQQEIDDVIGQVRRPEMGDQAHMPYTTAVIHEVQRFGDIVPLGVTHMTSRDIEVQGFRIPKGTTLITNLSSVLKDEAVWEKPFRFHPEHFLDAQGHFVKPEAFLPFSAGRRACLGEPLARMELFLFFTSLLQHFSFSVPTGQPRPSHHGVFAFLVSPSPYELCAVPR
In short: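 P450-Glo CYP2D6 system: proluciferin substrate converted by enzyme to luciferin, read by luminescence proportional to activity. Enzyme-substrate mix with compound 10 min at room temperature, then NADPH regeneration 1 h before detection reagent.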

[6] = target: Cytochrome P450 2C9 (Homo sapiens) (UniProt P11712); assay: Cytochrome P450 family 2 subfamily C member 9 (CYP2C9) small molecule antagonists: luciferase biochemical (cell-free) qHTS assay (AID 1645842; active = well fitted curve in the direction sought with a large enough effect in the repeat runs; an effect the other way counts as inactive or inconclusive; also: nearly all actives have a fitted effect of over 55% in size; also: potency is read from the fitted curve at half-maximal effect)
Cytochrome P450 2C9 (Homo sapiens), sequence (P11712 whole entry, looked up): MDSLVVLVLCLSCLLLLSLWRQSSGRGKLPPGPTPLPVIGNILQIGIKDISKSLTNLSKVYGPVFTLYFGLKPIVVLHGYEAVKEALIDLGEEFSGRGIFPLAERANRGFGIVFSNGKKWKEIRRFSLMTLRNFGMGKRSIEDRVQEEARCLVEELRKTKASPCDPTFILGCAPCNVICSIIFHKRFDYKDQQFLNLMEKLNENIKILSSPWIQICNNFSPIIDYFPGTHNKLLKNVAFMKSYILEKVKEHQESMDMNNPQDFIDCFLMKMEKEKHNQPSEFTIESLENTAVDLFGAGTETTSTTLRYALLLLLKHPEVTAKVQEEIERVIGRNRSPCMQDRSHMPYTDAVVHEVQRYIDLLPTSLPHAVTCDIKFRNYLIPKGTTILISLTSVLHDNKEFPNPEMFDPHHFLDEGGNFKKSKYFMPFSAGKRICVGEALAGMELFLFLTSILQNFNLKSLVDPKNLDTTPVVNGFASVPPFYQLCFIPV
In short: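 P450-Glo CYP2C9 system: proluciferin substrate with enzyme in mix containing 0.4% BSA, 10 min at room temperature, then NADPH regeneration solution added and incubated 1 h at 37C. Detection reagent stopped reaction; luminescence read after 20 min as RLU.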

[7] = Primary qHTS for inhibitors of nuclear receptor binding SET domain protein 2 (NSD2) in an isogenic RCH-ACV NSD2 p.E1099K mutant (9B) (AID 1645876); also: nearly all actives have a fitted effect of over 70% in size
[8] = Primary qHTS for inhibitors of nuclear receptor binding SET domain protein 2 (NSD2) in an RCH-ACV wild type WT cells (2C) (AID 1645877); also: nearly all actives have a fitted effect of over 70% in size; also: potency is read from the fitted curve at half-maximal effect

Structure (SMILES)	outcome [1]	Potency [2]	Potency [3]	Potency [4]	Potency [5]	Potency [6]	Potency [7]	Potency [8]
CC(C)(C)NCC(O)COc1ccccc1OCC1CCCO1 (centres undefined)	inactive	inactive	inactive	inactive	6.17 µM (active)	inactive	inactive	inactive
Cc1ccc(/C=N/n2c(-c3ccccc3)csc2=S)cc1	inactive	inactive	inactive	inactive	inactive	4.36 µM (active)	inactive	inactive
CCCC(=O)O[C@]1(C(=O)CC)CC[C@H]2[C@@H]3CCC4=CC(=O)CC[C@]4(C)[C@H]3[C@@H](O)C[C@@]21C	inactive	inactive	inactive	inactive	12.3 µM (active)	17.4 µM (active)	inactive	inactive
CCOC(=O)C(=O)c1csc(NC=O)n1	inactive	inactive	inactive	inactive	19.5 µM (active)	inactive	inactive	inactive
O=[N+]([O-])c1nccn1CO[C@@H](CO)[C@H](O)CO	inactive	inactive	inactive	inactive	inactive	inactive	inactive	inactive
CCN(CC)CC(=O)Nc1c(C)cccc1C(=O)OC	inactive	inactive	inactive	inactive	inactive	inactive	inactive	inactive
O=C1[C@@H]2[C@H]3CC[C@H](C3)[C@@H]2C(=O)N1CCCCN1CCN(c2ncccn2)CC1	inactive	inactive	inactive	inactive	15.5 µM (active)	inactive	inactive	inactive
CCCCN(CCCC)C(C(N)=O)c1ccc(OC)cc1 (centres undefined)	inactive	inactive	inactive	inactive	0.776 µM (active)	inactive	inactive	inactive
Cc1ccccc1N1CCN(CCc2nnc3n2CCCC3)CC1	inactive	inactive	inactive	inactive	13.8 µM (active)	inactive	inactive	inactive
COc1ccc(CCC(C)=O)cc1	inactive	inactive	inactive	inactive	inactive		inactive	inactive
CCCCCCn1c(=O)c2c(ncn2C)n(C)c1=O	inactive	inactive	inactive	inactive	inactive		inactive	inactive
Cc1ncc(CO)c(CO)c1O	inactive	inactive	inactive	inactive	inactive	inactive	inactive	inactive
CC(=O)N[C@@H](CO)C(=O)N[C@@H](CC(=O)O)C(=O)N[C@@H](CCCCN)C(=O)N1CCC[C@H]1C(=O)O (Ac-SDKP-OH)	inactive	inactive	inactive	inactive	inactive	inactive	inactive	inactive
CN(C(=O)C(Cl)Cl)c1ccc(OC(=O)c2ccco2)cc1	inactive	inactive	inactive	inactive	inactive		inactive	
CC(=O)OCC(=O)[C@@]1(O)CCC2C3CCC4=CC(=O)CC[C@]4(C)C3[C@@H](O)C[C@@]21C (some centres undefined)	inactive	inactive	inactive	inactive	inactive		inactive	0.15 µM (active)
O=C(O)Cc1ccccc1Oc1ccc(Cl)cc1Cl	inactive	inactive	inactive	inactive	inactive		inactive	inactive
CCN(CC)CC(=O)OCC(=O)[C@@]1(O)CC[C@H]2[C@@H]3CCC4=CC(=O)CC[C@]4(C)[C@H]3[C@@H](O)C[C@@]21C	inactive	inactive	inactive	inactive	inactive	inactive		0.0944 µM (active)

Source: PubChem BioAssay (NCATS)
